Compound activity from PubChem.
A selection: hits, their analogues and other compounds. The true share with any hit is near 3.2%.
PrPC surface inh = inhibitors of human cell surface prion protein PrPC; P04156; TR-FRET read-out; inhibition, % at 13.8 µM; 0.43% of 370,000 active; AID 720596; in the data active = inhibition above about 24%; also: 0% = median of the test wells and 100% = reference compound wells
TcdB inh = blocks C. difficile toxin B glycohydrolase activity. P18177. TcdB glycohydrolase enzymatic assay, plate reader. inhibition, % at 9.99 µM. 0.24% of 350,000 active; in the data active = inhibition above about 10%
Yp Topo-I inh = blocks Yersinia pestis topoisomerase I activity. Y. pestis Topo-I cleavage product accumulation, plate reader. activity, % at 10 µM. 0.064% of 360,000 active; in the data active = activity above about 50%, passing the limit was not always enough
FBA Mtb inh = Mtb fructose-bisphosphate aldolase inhibition. P9WQA3. purified M. tuberculosis FBA, fluorescence read-out. inhibition, % at 1 µM. 2.3% of 360,000 active. AID 588726; in the data active = inhibition above about 27%;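 also: 0% = vehicle and 100% = reference inhibitor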
GDH-TPI inh = counter-screen for M. tuberculosis FBA inhibitors: GDH-TPI coupled enzymes; GDH-TPI coupled enzyme counterscreen, NADH absorbance; inhibition, % at 4.8 µM; 1.2% of 360,000 active; AID 588335; in the data active = inhibition above about 30%;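 also: 0% = DMSO wells and 100% = wells lacking the enzyme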
* marks the source's active call; other numbers are inactive results; · = no result shown; + = active, no number.

SMILES	PrPC surface inh	TcdB inh	Yp Topo-I inh	FBA Mtb inh	GDH-TPI inh
O=C(NNC(=O)c1cc2cc3ccccc3nc2s1)c1ccc(F)cc1	-4	·	0	5	34*
CCCc1cn(CC[C@H]2CC[C@H](NC(=O)C3CCOCC3)[C@@H](CO)O2)nn1	·	0	·	·	·
O=C(CCN1CCCCC1)N[C@H]1CC[C@@H](CCNC(=O)c2cc(Cl)cc(Cl)c2)O[C@@H]1CO	·	0	·	·	·
O=C(C[C@H]1C=C[C@@H](NC(=O)Nc2ccc3c(c2)OCO3)[C@H](CO)O1)NCCCN1CCOCC1	·	-1	·	·	·
C[C@@H]1CN([C@H](C)CO)C(=O)c2cc(NS(=O)(=O)c3cccs3)ccc2O[C@@H](C)CCCCO[C@H]1CN(C)S(=O)(=O)c1cccs1	·	1	·	·	·
Cc1c(O)c(CN(C)C)cc2c1oc(=O)c1ccccc12	4	5	-4	1	20
Cc1noc(/C=C/N(C)C)c1S(=O)(=O)N1CCCC(C(=O)NC2CCCCC2C)C1 (stereo unspecified)	3	2	16	-2	62*
N#C[C@@H]1[C@H](c2ccccc2C2=CCCCC2)[C@H](CO)N1S(=O)(=O)c1cccc(F)c1	·	-9	·	·	·
CCC(=O)Nc1ccc2c(c1)C(=O)N(C)C[C@H](OC)[C@@H](C)CN(Cc1ccccc1F)[C@@H](C)CO2	·	1	·	·	·
CCOCCCNC(=O)CS(=O)(=O)Cc1nc(-c2cccc(OC)c2)oc1C	1	·	-9	3	-1
COc1ccc(-c2cc(-c3ccccc3)nc(=O)[nH]2)cc1	6	2	8	+	14
O=C(c1ccc(CSc2nc3ccncc3[nH]2)cc1)N1CCCCCC1	10	2	4	-2	6
CO[C@H]1CN(C)C(=O)c2cc(NC(=O)Cc3ccccc3)ccc2OC[C@@H](C)N(CC2CC2)C[C@H]1C	·	0	·	·	·
CCn1c(C)csc1=NC(=O)c1ccccc1O	5	1	3	0	37*
C[C@@H]1CN([C@@H](C)CO)C(=O)c2cccc(NC(=O)c3cnccn3)c2O[C@@H]1CN(C)C(=O)NC1CCCCC1	·	0	·	·	·
O=C1Cc2cc(S(=O)(=O)NCc3ccccc3Cl)cc3c2N1CCC3	9	11*	7	1	2
O=C(C[C@H]1CC[C@H]2[C@@H](COC[C@@H](O)CN2S(=O)(=O)c2cccc(Cl)c2)O1)NC1CCC1	·	-7	·	·	·
COc1ccc(/C=C2\N=C(SC)NC2=O)cc1	1	·	-2	0	14
Cc1ccc(S(=O)(=O)Nc2ccccc2NS(=O)(=O)c2ccc(C)cc2)cc1	9	1	·	1	·
O=C(C[C@@H]1CC[C@@H]2[C@H](COC[C@H](O)CN2Cc2cccc(C(F)(F)F)c2)O1)NCCc1ccncc1	·	-1	·	·	·
CCC1(C)Cc2ccccc2-c2nc(NCCO)n(-c3ccccc3)c(=O)c21 (stereo unspecified)	2	·	9	176*	13
COc1ccc(/C=N/NC(=O)c2ccc3c(c2)OCO3)c(C(=O)O)c1OC	-2	0	5	1	33*
CN(CCO)S(=O)(=O)c1ccc2c(c1)C(=NNC(N)=O)c1cc(S(=O)(=O)N(C)CCO)ccc1-2	-45	2	-10	3	56*
COc1ccccc1C(=O)Nc1ccc2c(c1)C(=O)N(C)[C@@H]1CC[C@H](CC(=O)NCCc3ccncc3)O[C@H]1CO2	·	3	·	·	·
O=C(Cc1ccccn1)N1CC(=O)N2[C@H](CO)[C@H](c3ccc(-c4ccccc4)cc3)[C@@H]2C1	·	0	·	·	·
SMILES	PrPC surface inh	TcdB inh	Yp Topo-I inh	FBA Mtb inh	GDH-TPI inh
CCOc1ccc(-n2cnnn2)cc1S(=O)(=O)NCc1ccccc1	0	·	-13	-1	-2
Cc1cc(OCC(=O)C(C)(C)C)c2c(C)c(C)c(=O)oc2c1	-1	·	8	49*	5
COc1cc(NC(=O)Nc2cccc(Cl)c2)c(C(=O)O)cc1OC	-3	-2	-1	146*	14
CC[C@H](C)[C@H]1CNC(=S)N1CC1CCN(CCC(C)(C)C)CC1	-3	-11	2	-1	-3
Cc1ccc(S(=O)(=O)NN2C(=O)/C(=C/c3cccs3)SC2=S)cc1	4	1	2	-4	31*
CS(=O)(=O)Nc1ccc(C2=NN(C(=O)c3ccco3)C(c3cccc(F)c3)C2)cc1 (stereo unspecified)	8	2	-5	3	31*
C[C@H]1CN([C@@H](C)CO)C(=O)CCCn2cc(nn2)CO[C@@H]1CN(C)Cc1ccc(C(=O)Nc2ccccc2N)cc1	·	0	·	·	·
Nc1nonc1-c1nc2ccccc2n1CC(=O)N/N=C/c1ccc(-c2ccccc2C(=O)O)o1	-12	-2	6	2	42*
O=C1CN(Cc2ccccc2)C[C@H]2[C@H](c3ccc(Br)cc3)[C@H](CO)N12	·	0	·	·	·
Cc1ccc2nc3nc(NCC4CCCO4)c(C(=O)NC4CCCC4)cc3c(=O)n2c1 (stereo unspecified)	-31	·	-6	151*	5
COCC#Cc1cnc2c(c1)C(=O)N([C@H](C)CO)C[C@@H](C)[C@H](CN(C)C(=O)c1cccc(F)c1)O2	·	0	·	·	·
CCCSc1nc2sc3c(c2c(=O)[nH]1)CCN(Cc1ccccc1)C3	·	·	11	86*	8
Cc1cc(NC(=O)c2ccc3nccnc3c2)ccc1Br	-12	-2	-2	-3	4
COc1ccc(-c2nc(C#N)c(NC(C)c3ccccc3)o2)cc1OC (stereo unspecified)	7	·	18	144*	13
COc1cc(-c2nnc(-c3cccs3)o2)cc(OC)c1OC	-9	·	-1	12	22
c1ccc(Oc2ccc(-c3ccn[nH]3)cc2)cc1	-2	2	-10	-2	-3
COC(=O)c1ccc2c(C)c(C(C)(C)O)[nH]c2c1	1	1	-5	+	19
O=C(NCc1ccco1)c1cccc(-c2cncc3nccn23)c1	-8	1	-5	123*	-2
Cc1onc(-c2ccccc2Cl)c1C(=O)Nc1ccc(-c2cn3cccnc3n2)cc1	·	·	1	+	31*
Nc1nnc(CC(=O)N/N=C/c2ccc(-c3ccccc3)o2)s1	-13	1	0	2	47*
C[C@@H](O)C#Cc1cnc2c(c1)C(=O)N([C@@H](C)CO)C[C@H](C)[C@H](CN(C)C(=O)Cc1ccccn1)O2	·	-1	·	·	·
COc1ccc(NC(=O)N(C)C[C@@H]2Oc3ncc(C#C[C@H](C)O)cc3C(=O)N([C@@H](C)CO)C[C@@H]2C)cc1	·	1	·	·	·
NC(=S)N/N=C/C=C/c1ccccc1	2	1	2	1	38*
Oc1cccc(Nc2nc(O)c(/C=C3\C=Nc4ccccc43)s2)c1	-3	2	-10	5	41*
Cn1c(C(=O)NCC2CCCO2)cc2c(=O)n3ccccc3nc21 (stereo unspecified)	-7	·	1	+	14
COc1cc2nc3n(c(=O)c2cc1OC)-c1cc2ccccc2cc1C(=O)NC3Cc1ccccc1 (stereo unspecified)	5	-2	65*	-3	5
O=C(Sc1cccc2cccnc12)c1ccc(F)cc1	28*	2	·	·	·
CCOCCC(=O)Nc1ccc2c(c1)c(=O)n(C)n2C/C=C/c1ccccc1	8	1	5	113*	4
